# Several values for one entry are separate records, joined by “and”; a condition that tells them apart may be missing. Equal values may be shown once. Activity calls are given as the source filed them. Rule for the calls: active = hit-call score of the fitted dose curve at least 0.9, where 1 is the maximum; inactive = score below 0.9.
# Read-out: TIMP metallopeptidase inhibitor 1 (TIMP1), TIMP1 (gene 7076)
# Test: BSK_hDFCGF_TIMP1: BioMAP Diversity Plus: hDFCGF Assay for TIMP metallopeptidase inhibitor 1 (TIMP1) Biomarker Activity (AID 2283062)
# Settings: primary human foreskin fibroblasts; actives raise or lower the signal
# Method in brief: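 Fibroblasts from human foreskin are treated with test chemical and harvested at 24 h. TIMP-1 is quantified by ELISA, and gain or loss of signal is scored against DMSO.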
Compound,outcome,AC50
O=C(Nc1ccccc1)Nc1ccnc(Cl)c1,inactive,
CCCCC(CC)COC(=O)c1ccccc1C(=O)OCC(CC)CCCC (stereo unspecified),inactive,
O=C(O)COc1nc(Cl)c(Cl)cc1Cl,inactive,
Cc1ccc(-c2c(Cl)nc(C#N)n2S(=O)(=O)N(C)C)cc1,,18.3 µM (active)
Fc1ccc(Oc2ccnc3cc(Cl)cc(Cl)c23)cc1,inactive,
CN(C)C(=S)SSC(=S)N(C)C,,9.76 µM (active)
C=CC1(C)OC(=O)N(c2cc(Cl)cc(Cl)c2)C1=O (stereo unspecified),inactive,
COc1nc(NC(C)C)nc(NC(C)C)n1,inactive,
OC(c1ccc(Cl)cc1)(c1cncnc1)c1ccccc1Cl (stereo unspecified),inactive,
CC(C)Oc1cc(-n2nc(C(C)(C)C)oc2=O)c(Cl)cc1Cl,inactive,
CC1COC(Cn2cncn2)(c2ccc(Oc3ccc(Cl)cc3)cc2Cl)O1 (stereo unspecified),,30.4 µM (active)
CCCC1COC(Cn2cncn2)(c2ccc(Cl)cc2Cl)O1 (stereo unspecified),inactive,
Oc1ccccc1-c1ccccc1,inactive,
COC(=O)c1ccccc1C(=O)OC,inactive,
N#Cc1cc(Br)c(O)c(Br)c1,inactive,
CCNc1nc(Cl)nc(NC(C)C)n1,inactive,
N#CC(CCc1ccc(Cl)cc1)(Cn1cncn1)c1ccccc1 (stereo unspecified),inactive,
COP(=S)(OC)Oc1nc(Cl)c(Cl)cc1Cl,inactive,
CNC(=S)S,inactive,
CCCCNC(=O)OCC#CI,,7.08 µM (active) and 26 µM (active)
CS/C(C)=N/OC(=O)N(C)SN(C)C(=O)O/N=C(\C)SC,inactive,
CCCCNC(=O)n1c(NC(=O)OC)nc2ccccc21,inactive,
COc1ccc(C(c2ccc(OC)cc2)C(Cl)(Cl)Cl)cc1,inactive,
CCNc1nc(Cl)nc(NCC)n1,inactive,
CCOc1cc(Oc2ccc(C(F)(F)F)cc2Cl)ccc1[N+](=O)[O-],inactive,
CO/C=C(/C(=O)OC)c1ccccc1Oc1cc(Oc2ccccc2C#N)ncn1,inactive,
C=CCC1=C(C)[C@@H](OC(=O)[C@@H]2[C@@H](C=C(C)C)C2(C)C)CC1=O,,32.1 µM (active)

# Read-out: Monokine induced gamma interferon (MIG), CXCL9 (gene 4283)
# Test: BSK_hDFCGF_MIG: BioMAP Diversity Plus: hDFCGF Assay for Monokine induced gamma interferon (MIG) Biomarker Activity (AID 2283063)
# Settings: primary human foreskin fibroblasts; actives raise or lower the signal
# Method in brief: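 MIG signal, determined by ELISA, reflects 24 h chemical exposure of human skin primary fibroblasts. DMSO serves as negative control and baseline.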
Compound,outcome,AC50
O=C(Nc1ccccc1)Nc1ccnc(Cl)c1,inactive,
CCCCC(CC)COC(=O)c1ccccc1C(=O)OCC(CC)CCCC (stereo unspecified),inactive,
O=C(O)COc1nc(Cl)c(Cl)cc1Cl,inactive,
Cc1ccc(-c2c(Cl)nc(C#N)n2S(=O)(=O)N(C)C)cc1,inactive,
Fc1ccc(Oc2ccnc3cc(Cl)cc(Cl)c23)cc1,,26.6 µM (active)
CN(C)C(=S)SSC(=S)N(C)C,,3.01 µM (active)
C=CC1(C)OC(=O)N(c2cc(Cl)cc(Cl)c2)C1=O (stereo unspecified),inactive,
COc1nc(NC(C)C)nc(NC(C)C)n1,inactive,
OC(c1ccc(Cl)cc1)(c1cncnc1)c1ccccc1Cl (stereo unspecified),inactive,
CC(C)Oc1cc(-n2nc(C(C)(C)C)oc2=O)c(Cl)cc1Cl,inactive,
CC1COC(Cn2cncn2)(c2ccc(Oc3ccc(Cl)cc3)cc2Cl)O1 (stereo unspecified),,31.1 µM (active)
CCCC1COC(Cn2cncn2)(c2ccc(Cl)cc2Cl)O1 (stereo unspecified),inactive,
Oc1ccccc1-c1ccccc1,inactive,
COC(=O)c1ccccc1C(=O)OC,inactive,
N#Cc1cc(Br)c(O)c(Br)c1,inactive,
CCNc1nc(Cl)nc(NC(C)C)n1,inactive,
N#CC(CCc1ccc(Cl)cc1)(Cn1cncn1)c1ccccc1 (stereo unspecified),inactive,
COP(=S)(OC)Oc1nc(Cl)c(Cl)cc1Cl,,14.9 µM (active)
CNC(=S)S,inactive,
CCCCNC(=O)OCC#CI,,5.27 µM (active) and 3.85 µM (active)
CS/C(C)=N/OC(=O)N(C)SN(C)C(=O)O/N=C(\C)SC,,11 µM (active)
CCCCNC(=O)n1c(NC(=O)OC)nc2ccccc21,inactive,
COc1ccc(C(c2ccc(OC)cc2)C(Cl)(Cl)Cl)cc1,inactive,
CCNc1nc(Cl)nc(NCC)n1,inactive,
CCOc1cc(Oc2ccc(C(F)(F)F)cc2Cl)ccc1[N+](=O)[O-],inactive,
CO/C=C(/C(=O)OC)c1ccccc1Oc1cc(Oc2ccccc2C#N)ncn1,inactive,
C=CCC1=C(C)[C@@H](OC(=O)[C@@H]2[C@@H](C=C(C)C)C2(C)C)CC1=O,,31.6 µM (active)

# Read-out: Matrix Metallopeptidase 1 (MMP1), MMP1 (gene 4312)
# Test: BSK_hDFCGF_MMP1: BioMAP Diversity Plus: hDFCGF Assay for Matrix Metallopeptidase 1 (MMP1) Biomarker Activity (AID 2283064)
# Settings: primary human foreskin fibroblasts; actives raise or lower the signal
# Method in brief: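 Primary human foreskin fibroblasts exposed to chemicals for 24 h; MMP1 measured by ELISA. Cytotoxicity tracked by SRB staining in parallel cultures; bidirectional fit relative to DMSO.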
Compound,outcome,AC50
O=C(Nc1ccccc1)Nc1ccnc(Cl)c1,inactive,
CCCCC(CC)COC(=O)c1ccccc1C(=O)OCC(CC)CCCC (stereo unspecified),inactive,
O=C(O)COc1nc(Cl)c(Cl)cc1Cl,inactive,
Cc1ccc(-c2c(Cl)nc(C#N)n2S(=O)(=O)N(C)C)cc1,inactive,
Fc1ccc(Oc2ccnc3cc(Cl)cc(Cl)c23)cc1,,35.3 µM (active)
CN(C)C(=S)SSC(=S)N(C)C,,5.34 µM (active)
C=CC1(C)OC(=O)N(c2cc(Cl)cc(Cl)c2)C1=O (stereo unspecified),inactive,
COc1nc(NC(C)C)nc(NC(C)C)n1,inactive,
OC(c1ccc(Cl)cc1)(c1cncnc1)c1ccccc1Cl (stereo unspecified),,11.5 µM (active)
CC(C)Oc1cc(-n2nc(C(C)(C)C)oc2=O)c(Cl)cc1Cl,,5.65 µM (active)
CC1COC(Cn2cncn2)(c2ccc(Oc3ccc(Cl)cc3)cc2Cl)O1 (stereo unspecified),,33.8 µM (active)
CCCC1COC(Cn2cncn2)(c2ccc(Cl)cc2Cl)O1 (stereo unspecified),inactive,
Oc1ccccc1-c1ccccc1,inactive,
COC(=O)c1ccccc1C(=O)OC,inactive,
N#Cc1cc(Br)c(O)c(Br)c1,inactive,
CCNc1nc(Cl)nc(NC(C)C)n1,inactive,
N#CC(CCc1ccc(Cl)cc1)(Cn1cncn1)c1ccccc1 (stereo unspecified),inactive,
COP(=S)(OC)Oc1nc(Cl)c(Cl)cc1Cl,inactive,
CNC(=S)S,,7.89 µM (active)
CCCCNC(=O)OCC#CI,,8.48 µM (active) and 7.13 µM (active)
CS/C(C)=N/OC(=O)N(C)SN(C)C(=O)O/N=C(\C)SC,inactive,
CCCCNC(=O)n1c(NC(=O)OC)nc2ccccc21,,11.3 µM (active)
COc1ccc(C(c2ccc(OC)cc2)C(Cl)(Cl)Cl)cc1,,5.09 µM (active)
CCNc1nc(Cl)nc(NCC)n1,inactive,
CCOc1cc(Oc2ccc(C(F)(F)F)cc2Cl)ccc1[N+](=O)[O-],,2.89 µM (active)
CO/C=C(/C(=O)OC)c1ccccc1Oc1cc(Oc2ccccc2C#N)ncn1,inactive,
C=CCC1=C(C)[C@@H](OC(=O)[C@@H]2[C@@H](C=C(C)C)C2(C)C)CC1=O,,31 µM (active)

# Reference: PubChem BioAssay (EPA / NIEHS)
